Results on 40 sequences are retold here after publication PMC7862700, “An all-to-all approach to the identification of sequence-specific readers for epigenetic DNA modifications on cytosine”.

HSF1, sequence (Q00613 whole entry): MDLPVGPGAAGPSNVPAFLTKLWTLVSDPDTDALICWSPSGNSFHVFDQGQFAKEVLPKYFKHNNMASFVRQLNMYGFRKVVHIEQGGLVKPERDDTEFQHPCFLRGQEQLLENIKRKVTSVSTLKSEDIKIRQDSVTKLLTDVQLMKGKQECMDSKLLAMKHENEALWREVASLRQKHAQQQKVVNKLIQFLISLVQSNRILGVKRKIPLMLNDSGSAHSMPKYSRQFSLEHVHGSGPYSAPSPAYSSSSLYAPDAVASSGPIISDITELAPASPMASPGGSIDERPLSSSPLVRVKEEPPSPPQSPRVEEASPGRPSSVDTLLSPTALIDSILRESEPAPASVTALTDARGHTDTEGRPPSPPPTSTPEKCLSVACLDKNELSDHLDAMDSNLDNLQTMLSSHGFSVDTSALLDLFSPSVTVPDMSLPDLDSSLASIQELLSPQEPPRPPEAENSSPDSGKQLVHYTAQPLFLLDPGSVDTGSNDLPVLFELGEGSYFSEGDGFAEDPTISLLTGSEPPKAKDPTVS
ETV5, sequence (P41161 whole entry): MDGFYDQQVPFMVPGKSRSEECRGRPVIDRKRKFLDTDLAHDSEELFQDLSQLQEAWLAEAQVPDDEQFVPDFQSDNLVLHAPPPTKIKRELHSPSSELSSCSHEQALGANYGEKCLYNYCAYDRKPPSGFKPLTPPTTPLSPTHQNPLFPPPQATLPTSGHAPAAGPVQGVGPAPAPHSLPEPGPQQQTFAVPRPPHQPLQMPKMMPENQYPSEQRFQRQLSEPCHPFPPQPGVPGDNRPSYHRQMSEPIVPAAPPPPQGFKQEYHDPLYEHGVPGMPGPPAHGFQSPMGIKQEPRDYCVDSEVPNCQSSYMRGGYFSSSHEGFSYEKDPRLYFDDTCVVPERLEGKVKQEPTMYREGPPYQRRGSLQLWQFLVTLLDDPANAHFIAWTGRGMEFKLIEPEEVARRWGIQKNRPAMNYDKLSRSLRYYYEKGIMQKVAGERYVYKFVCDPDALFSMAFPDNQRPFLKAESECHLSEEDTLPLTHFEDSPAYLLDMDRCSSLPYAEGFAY

The target in the first experiment is T1, FEV (Homo sapiens, UniProt Q99581 1-238).
T1 sequence: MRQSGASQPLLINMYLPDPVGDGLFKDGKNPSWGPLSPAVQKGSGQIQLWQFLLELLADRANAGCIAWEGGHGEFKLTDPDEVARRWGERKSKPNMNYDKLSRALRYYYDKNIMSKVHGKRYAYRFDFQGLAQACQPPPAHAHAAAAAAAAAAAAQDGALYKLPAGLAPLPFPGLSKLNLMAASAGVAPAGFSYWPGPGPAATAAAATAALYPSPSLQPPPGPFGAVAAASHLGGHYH
The experiment is described as follows: DAPPL (digital affinity profiling via proximity ligation, sequencing); 10 mM Tris-HCl pH 7.5, 50 mM NaCl, 1 mM DTT, 4% glycerol, room temperature, 30 min; GST-TFs on glutathione beads, 16-mer random dsDNA library, 0.1% formaldehyde crosslink after washing; high values mean tight binding. To be noted: protein: recombinant; tags: N-terminal GST; dsDNA, one strand shown. Summed up: (§1)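 Yeast served to express human transcription factors as GST fusions, which were then captured on glutathione beads and labelled with DNA barcodes. Pooled with a tag-only sample, they were incubated with 200 nmole of a 16-mer random double-stranded DNA library for 30 min at room temperature in Tris/NaCl/DTT/glycerol buffer, washed, crosslinked with 0.1% formaldehyde, ligated by proximity, amplified by PCR and sequenced. Dividing each hexamer's read frequency for a factor by its frequency for the tag-only sample gives the binding signal.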
For GACTCT, the binding signal was 1.32 fold enrichment (6-mer frequency, TF over GST control).
On the same count and under the same terms, the result for TTCAAG reads 1.2 fold enrichment (6-mer frequency, TF over GST control); that for GCTTTG, 1.08 fold enrichment (6-mer frequency, TF over GST control); that for TCACCT, 1.17 fold enrichment (6-mer frequency, TF over GST control).
Same read-out and setting: the result for TGTTGC reads 1.25 fold enrichment (6-mer frequency, TF over GST control); that for CCTTAA, 1.33 fold enrichment (6-mer frequency, TF over GST control).
Still for that read-out and setting: the result for ACTTCC reads 12.4 fold enrichment (6-mer frequency, TF over GST control).
For the sequence TGTTAA, the binding signal was 1.1 fold enrichment (6-mer frequency, TF over GST control).
On the same count and under the same terms, the result for TTACTA reads 1.14 fold enrichment (6-mer frequency, TF over GST control); that for GATTCC, 1.09 fold enrichment (6-mer frequency, TF over GST control).
Same read-out and setting: the result for TTACTC reads 1.21 fold enrichment (6-mer frequency, TF over GST control); that for AAGTAA, 1.24 fold enrichment (6-mer frequency, TF over GST control); that for ATCTGG, 1.23 fold enrichment (6-mer frequency, TF over GST control).
Regarding GAAATC, the binding signal was 2.32 fold enrichment (6-mer frequency, TF over GST control).
The same measure, in the same setting: the result for AACCCT reads 1.29 fold enrichment (6-mer frequency, TF over GST control).
In the case of TCTCAC, the binding signal was 1.47 fold enrichment (6-mer frequency, TF over GST control).
Same read-out and setting: the result for TTTAAA reads 1.25 fold enrichment (6-mer frequency, TF over GST control); that for CTATGC, 1.36 fold enrichment (6-mer frequency, TF over GST control); that for CATCCT, 1.59 fold enrichment (6-mer frequency, TF over GST control).
Still for that read-out and setting: the result for TCTTTG reads 1.09 fold enrichment (6-mer frequency, TF over GST control); that for TTGTAT, 1.26 fold enrichment (6-mer frequency, TF over GST control); that for ATGACC, 1.63 fold enrichment (6-mer frequency, TF over GST control).
As to AATGCC, the binding signal is 1.23 fold enrichment (6-mer frequency, TF over GST control).
Same read-out and setting: the result for TACTAT reads 1.31 fold enrichment (6-mer frequency, TF over GST control); that for TATTCC, 1.61 fold enrichment (6-mer frequency, TF over GST control).
Still for that read-out and setting: the result for TTTCTA reads 1.34 fold enrichment (6-mer frequency, TF over GST control); that for TCTCTA, 1.32 fold enrichment (6-mer frequency, TF over GST control); that for CCGAAC, 1.25 fold enrichment (6-mer frequency, TF over GST control).
Still for that read-out and setting: the result for CTGCGA reads 1.29 fold enrichment (6-mer frequency, TF over GST control).
For the sequence GTATCC, the binding signal was 2.08 fold enrichment (6-mer frequency, TF over GST control).
Still for that read-out and setting: the result for TCCTTC reads 2.2 fold enrichment (6-mer frequency, TF over GST control).
Still for that read-out and setting: the result for TTAACC reads 1.29 fold enrichment (6-mer frequency, TF over GST control); that for ATTATA, 1.32 fold enrichment (6-mer frequency, TF over GST control).
The same measure, in the same setting: the result for TCATTC reads 1.19 fold enrichment (6-mer frequency, TF over GST control); that for AAGTTC, 1.29 fold enrichment (6-mer frequency, TF over GST control); that for TGCTTC, 2.29 fold enrichment (6-mer frequency, TF over GST control).
Consider ACAATC, for which the binding signal was 1.11 fold enrichment (6-mer frequency, TF over GST control).
On the same count and under the same terms, the result for TTTCCG reads 5.31 fold enrichment (6-mer frequency, TF over GST control).
The same measure, in the same setting: the result for GATGGC reads 1.33 fold enrichment (6-mer frequency, TF over GST control).
On the same count and under the same terms, the result for TCCCAT reads 1.32 fold enrichment (6-mer frequency, TF over GST control).

The next experiment concerns the target ETV5 (Homo sapiens, UniProt P41161 1-510). The description is as above. The conditions noted are these: protein: recombinant; tags: N-terminal GST; dsDNA, one strand shown. Summed up: as §1
In the case of GACTCT, the binding signal is 1.26 fold enrichment (6-mer frequency, TF over GST control).
The same measure, in the same setting: the result for TTCAAG reads 1.23 fold enrichment (6-mer frequency, TF over GST control); that for GCTTTG, 1.11 fold enrichment (6-mer frequency, TF over GST control); that for TCACCT, 1.18 fold enrichment (6-mer frequency, TF over GST control).
As for TGTTGC, the binding signal is 1.35 fold enrichment (6-mer frequency, TF over GST control).
Same read-out and setting: the result for CCTTAA reads 1.25 fold enrichment (6-mer frequency, TF over GST control); that for ACTTCC, 8.86 fold enrichment (6-mer frequency, TF over GST control); that for TGTTAA, 1.05 fold enrichment (6-mer frequency, TF over GST control).
As to TTACTA, the binding signal is 1.22 fold enrichment (6-mer frequency, TF over GST control).
With GATTCC, the binding signal is 1.21 fold enrichment (6-mer frequency, TF over GST control).
The same measure, in the same setting: the result for TTACTC reads 1.24 fold enrichment (6-mer frequency, TF over GST control).
As to AAGTAA, the binding signal was 1.32 fold enrichment (6-mer frequency, TF over GST control).
Still for that read-out and setting: the result for ATCTGG reads 1.11 fold enrichment (6-mer frequency, TF over GST control).
On the same count and under the same terms, the result for GAAATC reads 1.58 fold enrichment (6-mer frequency, TF over GST control); that for AACCCT, 1.31 fold enrichment (6-mer frequency, TF over GST control); that for TCTCAC, 1.34 fold enrichment (6-mer frequency, TF over GST control).
For TTTAAA, the binding signal is 1.21 fold enrichment (6-mer frequency, TF over GST control).
On the same count and under the same terms, the result for CTATGC reads 1.38 fold enrichment (6-mer frequency, TF over GST control); that for CATCCT, 1.63 fold enrichment (6-mer frequency, TF over GST control).
On the same count and under the same terms, the result for TCTTTG reads 1.16 fold enrichment (6-mer frequency, TF over GST control); that for TTGTAT, 1.26 fold enrichment (6-mer frequency, TF over GST control).
In the case of ATGACC, the binding signal was 1.54 fold enrichment (6-mer frequency, TF over GST control).
The same measure, in the same setting: the result for AATGCC reads 1.2 fold enrichment (6-mer frequency, TF over GST control); that for TACTAT, 1.31 fold enrichment (6-mer frequency, TF over GST control).
Still for that read-out and setting: the result for TATTCC reads 1.72 fold enrichment (6-mer frequency, TF over GST control); that for TTTCTA, 1.37 fold enrichment (6-mer frequency, TF over GST control); that for TCTCTA, 1.21 fold enrichment (6-mer frequency, TF over GST control).
Consider CCGAAC, for which the binding signal was 1.27 fold enrichment (6-mer frequency, TF over GST control).
The same measure, in the same setting: the result for CTGCGA reads 1.24 fold enrichment (6-mer frequency, TF over GST control).
As for GTATCC, the binding signal was 2.05 fold enrichment (6-mer frequency, TF over GST control).
Turning to TCCTTC, the binding signal is 2.1 fold enrichment (6-mer frequency, TF over GST control).
For TTAACC, the binding signal is 1.22 fold enrichment (6-mer frequency, TF over GST control).
The same measure, in the same setting: the result for ATTATA reads 1.29 fold enrichment (6-mer frequency, TF over GST control).
Same read-out and setting: the result for TCATTC reads 1.19 fold enrichment (6-mer frequency, TF over GST control); that for AAGTTC, 1.47 fold enrichment (6-mer frequency, TF over GST control); that for TGCTTC, 2.1 fold enrichment (6-mer frequency, TF over GST control).
Same read-out and setting: the result for ACAATC reads 1.1 fold enrichment (6-mer frequency, TF over GST control).
Turning to TTTCCG, the binding signal was 4.02 fold enrichment (6-mer frequency, TF over GST control).
On the same count and under the same terms, the result for GATGGC reads 1.26 fold enrichment (6-mer frequency, TF over GST control); that for TCCCAT, 1.34 fold enrichment (6-mer frequency, TF over GST control).

For another experiment, the target named is HSF1 (Homo sapiens, UniProt Q00613 1-529). Described as above. The conditions noted are these: protein: recombinant; tags: N-terminal GST; chain copies: 3; dsDNA, one strand shown. Summed up:
as §1
In the case of GACTCT, the binding signal was 1.26 fold enrichment (6-mer frequency, TF over GST control).
Regarding TTCAAG, the binding signal was 1.49 fold enrichment (6-mer frequency, TF over GST control).
The same measure, in the same setting: the result for GCTTTG reads 1.23 fold enrichment (6-mer frequency, TF over GST control); that for TCACCT, 1.03 fold enrichment (6-mer frequency, TF over GST control); that for TGTTGC, 1.02 fold enrichment (6-mer frequency, TF over GST control).
Still for that read-out and setting: the result for CCTTAA reads 1.62 fold enrichment (6-mer frequency, TF over GST control).
Same read-out and setting: the result for ACTTCC reads 1.55 fold enrichment (6-mer frequency, TF over GST control); that for TGTTAA, 1.3 fold enrichment (6-mer frequency, TF over GST control); that for TTACTA, 1.79 fold enrichment (6-mer frequency, TF over GST control).
As for GATTCC, the binding signal is 1.34 fold enrichment (6-mer frequency, TF over GST control).
On the same count and under the same terms, the result for TTACTC reads 1.49 fold enrichment (6-mer frequency, TF over GST control); that for AAGTAA, 1.24 fold enrichment (6-mer frequency, TF over GST control); that for ATCTGG, 2.08 fold enrichment (6-mer frequency, TF over GST control).
On the same count and under the same terms, the result for GAAATC reads 1.23 fold enrichment (6-mer frequency, TF over GST control).
On the same count and under the same terms, the result for AACCCT reads 1.24 fold enrichment (6-mer frequency, TF over GST control); that for TCTCAC, 1.3 fold enrichment (6-mer frequency, TF over GST control); that for TTTAAA, 1.64 fold enrichment (6-mer frequency, TF over GST control).
For the sequence CTATGC, the binding signal is 1.28 fold enrichment (6-mer frequency, TF over GST control).
On the same count and under the same terms, the result for CATCCT reads 1.12 fold enrichment (6-mer frequency, TF over GST control).
Still for that read-out and setting: the result for TCTTTG reads 1.24 fold enrichment (6-mer frequency, TF over GST control); that for TTGTAT, 1.21 fold enrichment (6-mer frequency, TF over GST control); that for ATGACC, 1.42 fold enrichment (6-mer frequency, TF over GST control).
In the case of AATGCC, the binding signal was 1.07 fold enrichment (6-mer frequency, TF over GST control).
Same read-out and setting: the result for TACTAT reads 1.37 fold enrichment (6-mer frequency, TF over GST control); that for TATTCC, 2.11 fold enrichment (6-mer frequency, TF over GST control).
Same read-out and setting: the result for TTTCTA reads 3.01 fold enrichment (6-mer frequency, TF over GST control); that for TCTCTA, 1.74 fold enrichment (6-mer frequency, TF over GST control); that for CCGAAC, 1.54 fold enrichment (6-mer frequency, TF over GST control).
The same measure, in the same setting: the result for CTGCGA reads 1.3 fold enrichment (6-mer frequency, TF over GST control); that for GTATCC, 1.14 fold enrichment (6-mer frequency, TF over GST control); that for TCCTTC, 2.13 fold enrichment (6-mer frequency, TF over GST control).
Regarding TTAACC, the binding signal was 1.8 fold enrichment (6-mer frequency, TF over GST control).
On the same count and under the same terms, the result for ATTATA reads 2.05 fold enrichment (6-mer frequency, TF over GST control); that for TCATTC, 1.5 fold enrichment (6-mer frequency, TF over GST control); that for AAGTTC, 1.94 fold enrichment (6-mer frequency, TF over GST control).
As to TGCTTC, the binding signal is 1.49 fold enrichment (6-mer frequency, TF over GST control).
Still for that read-out and setting: the result for ACAATC reads 1.43 fold enrichment (6-mer frequency, TF over GST control); that for TTTCCG, 1.48 fold enrichment (6-mer frequency, TF over GST control).
The same measure, in the same setting: the result for GATGGC reads 1.1 fold enrichment (6-mer frequency, TF over GST control); that for TCCCAT, 1.21 fold enrichment (6-mer frequency, TF over GST control).
